# Compound activity deposited in PubChem BioAssay by several laboratories.
# CRFR2-BP ag: agonists of human CRF-binding protein/CRF-R2 receptor complex; HEK293 CRF-R2/CRF-BP, calcium dye fluorescence (FLIPR); percent of saturating CRF peptide response; activation, % at 13.2 µM; 350,000 compounds, 0.46% hits;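 active = activation of at least 50%, plus an integration ratio under a set limit after plate pattern correction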;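 also: plate controls were neutral control wells without compound for no effect and CRF at EC100 for full effect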
# IDE act: IDE (human) activation, cell-based; HEK cells, FAbeta-B cleavage, fluorescence polarization; 0% vehicle, 100% cell-free pure enzyme wells; P14735; AID 493087; 340,000 compounds, 0.073% hits; activation, % at 5.96 µM;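 active = activation above the mean of all tested compounds plus 3 SD, set per screening campaign, cut at about 17% in these data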
# TPT1 inh: inhibitors of Candida albicans tRNA 2'-phosphotransferase TPT1; 300,000 compounds, 0.81% hits; inhibition, % at 5 µM; recombinant caTPT1, FP RNA substrate dephosphorylation; AID 1962;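 active = inhibition above the mean of all tested compounds plus 3 SD, set per screening campaign, cut at about 24% in these data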;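 also: plate controls were DMSO alone for no effect and ferristatin control at 100 nM for full effect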
# IDE cell inh: cellular human IDE inhibition. P14735. HEK cells, FAbetaB cleavage, fluorescence polarization. inhibition, % at 5.59 µM. 320,000 compounds, 0.41% hits;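 active = percent inhibition above the average of all tested compounds plus 3 SD, set per screening campaign, cut at about 16% in these data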;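 also: IDE supplied by intact live HEK cells; FP after avidin binding of uncleaved biotin substrate so inhibition keeps polarization high; 0% = DMSO wells and 100% = 60 µM reference IDE inhibitor Ii1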
# HNF4A DNA FP: change in binding of human HNF4 alpha to DNA; AID 1224865; HNF4a-FITC DNA binding, fluorescence polarization, 1 h; activity change, % at 10 µM; P41235; 360,000 compounds, 0.3% hits; in the data active = activity change above about 30%, passing the limit was not always enough
# Target sequence (P41235 whole entry, looked up): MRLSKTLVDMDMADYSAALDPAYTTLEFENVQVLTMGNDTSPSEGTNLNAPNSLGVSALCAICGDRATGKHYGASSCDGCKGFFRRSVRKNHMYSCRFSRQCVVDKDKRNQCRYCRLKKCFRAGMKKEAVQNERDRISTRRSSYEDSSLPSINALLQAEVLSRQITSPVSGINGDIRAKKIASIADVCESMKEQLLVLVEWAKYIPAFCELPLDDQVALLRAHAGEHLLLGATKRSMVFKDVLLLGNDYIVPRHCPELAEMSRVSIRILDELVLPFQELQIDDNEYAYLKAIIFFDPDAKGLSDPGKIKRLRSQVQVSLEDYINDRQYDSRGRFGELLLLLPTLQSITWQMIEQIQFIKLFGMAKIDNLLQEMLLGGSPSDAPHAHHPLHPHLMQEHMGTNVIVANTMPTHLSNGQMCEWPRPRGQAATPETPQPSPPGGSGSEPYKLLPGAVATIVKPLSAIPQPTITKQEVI
# TPT1 inh confirm: confirmation of Candida albicans TPT1 inhibitors | shares compounds with TPT1 inh | inhibition, % at 5 µM | AID 2149 | 2,400 compounds, 74% hits | recombinant caTPT1, fluorescence polarization, RNase T1 coupled;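 active = inhibition above the primary screen limit, the mean inhibition of all tested compounds plus 3 SD, cut at about 25% in these data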
# RNase T1 counter: RNase T1 inhibition in TPT1 counter-screen; shares compounds with TPT1 inh; RNase T1 cleavage, fluorescence polarization, 1536-well; inhibition, % at 5 µM; 2,400 compounds, 83% hits;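 active = inhibition above the solvent-only control well mean plus 3 SD, limit set per screening run, cut at about 23% in these data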;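 also: plate controls were DMSO wells with enzyme for no effect and wells without RNase T1 for full effect; inhibitors block cleavage so intact labeled substrate keeps polarization high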
# An asterisk follows results filed as active; · = no result shown. An excerpt weighted towards active compounds, which were near 1.4% of everything screened.
SMILES,CRFR2-BP ag,IDE act,TPT1 inh,IDE cell inh,HNF4A DNA FP,TPT1 inh confirm,RNase T1 counter
O=C(c1ccc(Cl)cc1)C1CCN(CC(=O)N2CCCCC2)CC1,-1,3,-6,2,-2,·,·
COc1ccc(N2CCN(C(=O)c3ccc4c(c3)NC(=O)C(CSCc3c(F)cccc3Cl)N4)CC2)cc1 (configuration not stated),·,·,66*,8,·,12,19
COc1ccc(OC(=O)C(C)N2C(=O)c3ccccc3C2=O)cc1 (configuration not stated),0,-2,1,0,-1,·,·
Cc1cc(NS(=O)(=O)c2ccc(NC(=O)c3c(F)c(F)c(F)c(F)c3F)cc2)nc(C)n1,1,5,-1,5,-1,·,·
CCN1C(=O)c2cccc3c(NC(=O)c4ccc5c(c4)OCCO5)ccc1c23,6,-2,47*,0,60*,65*,72*
COC(=O)[C@]12CCCCC=C1N(Cc1ccco1)C(=O)[C@H](CC(=O)NCCc1ccccc1OC)C2,·,·,·,·,1,·,·
CCCOc1cc(N(CC)CC)ccc1/C=C(/C#N)c1nc2ccc(C)cc2[nH]1,107*,-102,184*,105*,103,193*,171*
CSc1ccccc1OCc1cc(C(=O)N2CCc3[nH]cnc3C2c2ccccn2)no1 (configuration not stated),-1,4,0,2,-3,·,·
CCOc1cc(/C=C2/SC(=S)N(Cc3ccccc3)C2=O)ccc1O,4,-75,26*,83*,38*,38*,48*
Cc1nc2ccccc2c(=O)n1/N=C/c1ccc2ccccc2c1O,-3,-1,54*,1,1,26*,35*
N#CC1=C(N)NC(=S)C(C(N)=O)C1c1ccc(Cl)cc1Cl (configuration not stated),0,-26,-1,5,3,·,·
O=C(c1cnn2c(C(F)(F)F)cc(-c3ccc4c(c3)OCO4)nc12)N1CCCCC1,-1,-6,-1,5,-2,·,·
Cc1cc(=O)[nH]c(N/N=C/c2c(O)n(-c3ccccc3)c(=O)c3ccccc23)n1,-1,1,36*,3,21,32*,39*
COc1ccc(C2CC(c3ccccc3)=NN2c2ccc(N)cc2)cc1 (configuration not stated),-1,7,29*,0,19,38*,51*
NC(=O)N/N=C/c1sc(=O)n(-c2ccccc2)c1Cl,-1,6,39*,1,27,47*,66*
CCOC(=O)c1ccc(N=Cc2nc(-c3ccccc3)oc2OC(C)=O)cc1,1,2,0,2,-1,·,·
CC(C)C(C)(C#N)NC(=O)COC(=O)C1CCN(S(=O)(=O)c2ccc3c(c2)OCCO3)CC1 (configuration not stated),-2,5,·,·,1,·,·
CCCCn1c(O)c(/C=C2\C=Nc3ccccc32)c(=O)[nH]c1=O,10,1,30*,0,5,33*,43*
CCOC(=O)c1cc(-c2ccccc2)sc1NC(=O)C(C)C,-1,-1,0,0,-3,·,·
CN(C)S(=O)(=O)N1CCN(CC(O)COc2ccc3cc(Br)ccc3c2)CC1 (configuration not stated),-1,-12,-1,6,0,·,·
COCCN=c1scc(-c2ccc3c(c2)NC(=O)CO3)n1/N=C(\C)c1ccc(O)cc1,2,-4,27*,6,4,10,18
Cc1csc(NC(=O)c2cc3c(s2)-c2ccccc2OC3)n1,-1,0,-2,0,-1,·,·
COc1cc(/C=C2/C(=O)CNC2=O)ccc1O,0,3,30*,-1,3,55*,77*
CCN(CC)c1ccc(/C=N/NC(=O)c2ccco2)c(O)c1,1,-1,27*,2,14,48*,59*
O=c1cc(Cl)[nH]c(=O)n1CCNc1ncc(C(F)(F)F)cc1Cl,4,1,74*,5,50*,72*,85*
COc1ccc2o/c(=N\O)c(C(=O)Nc3ccccc3OC)cc2c1,15,-2,162*,28*,1,127*,125*
OCc1cccc(-c2cnc3c(Nc4cccc(OC(F)(F)C(F)F)c4)nccn23)c1,·,·,·,·,22,·,·
CCN(CC)c1ccc(C=C2C(=O)OC(C)(C(C)(C)C)OC2=O)cc1 (configuration not stated),48,3,78*,2,5,162*,152*
